From PubChem BioAssay AID1259343 (VanderVen Lab, College of Veterinary Medicine, Cornell …, 2017)
The whole screen tested about 6,200 compounds, of which about 2,900 (47%) were called active. The set was probably picked from earlier hits. The list shows a part of the results. Values without a mark were called inactive. No stated cut-off is given here; in the data, active means inhibition above about 50%; inactive means the rest.

assay: Mycobacterium tuberculosis growth inhibition, primary screen (AID 1259343); details: inhibition: at 10 µM, stronger effect = higher value; outcome: 10 uM

SMILES	inhibition
CCCSc1nnc(NCc2ccc(OC)cc2)s1	33.5%
COC(=O)c1ccc(OC)c(CN2N=NC3C(=O)N(c4ccc(OC)c(Cl)c4)C(=O)C32)c1 (centres undefined)	55.6% (active)
Cc1ncc(COc2ccc(-c3ccc(C#N)cc3)cc2)s1	43.5%
O=C(C1COc2ccccc2O1)N1CCc2onc(-c3cccc(F)c3)c2C1 (centres undefined)	10.6%
CC1(C)CC(=O)C(C(=O)Nc2sc3ccccc3c2Cl)C(=O)C1	98.3% (active)
CC(C)Oc1ccc2c(=O)cc(-c3ccccc3)oc2c1	58.7% (active)
Cc1ccn2c(=O)nc(SCc3ccc(F)cc3)nc2c1	1.46%
COC(=O)c1cccc(OC(=O)c2cc3c(s2)CCCC3)c1	22%
COCCOc1ccc(CNS(=O)(=O)c2ccc(F)c(Cl)c2)cc1	30.9%
Cc1ccc(-c2ccc(SCC(N)=O)nn2)cc1C	37.8%
CN(Cc1ccc(O)cc1)C(=O)C1=NOC(c2ccccc2)C1 (centres undefined)	66.5% (active)
Oc1cc(OCCN2CCN(Cc3ccc4c(c3)OCO4)CC2)ccc1-c1[nH]ncc1-c1ccccc1	81.6% (active)
O=C(C=Cc1ccco1)NC12CC3CC(CC(C3)C1)C2	67.6% (active)
Cc1cn2nc(NC3CCCCCCC3)sc2n1	-9.07%
CC(C)(C)n1ncc(NCC2CCCc3ccccc32)c(Cl)c1=O (centres undefined)	22.4%
CCNC(=S)NN=Cc1ccco1	1.13%
COCC(=O)N1CCC(C(=O)Nc2ccc(-c3cccc(C)c3)cc2)CC1	inactive
CCOc1ccc(NC(=O)N2CCC(Cc3ccc4c(c3)OCO4)CC2)cc1	64% (active)
CCOc1ccc(N2C(=O)C3N=NN(Cc4cc(C)ccc4C)C3C2=O)cc1 (centres undefined)	61.5% (active)
Cc1nn(C)c(C)c1CCC(=O)Nc1ccc(C(C)(C)C#N)cc1	71% (active)
O=S(=O)(NCCC1=CCCCC1)c1cccc2nonc12	-1.1%
O=C(Nc1cccc(-c2cccc(Cl)c2)c1)C1CCN(C(=O)CCn2cnnn2)CC1	90.2% (active)
FCCCN1CCc2onc(-c3ccc(-c4ccccc4)cc3)c2C1	38.4%

SMILES	inhibition
CC(C)c1ccc(C=c2sc(=CC(=O)C(C)(C)C)[nH]c2=O)cc1	92.9% (active)
CC(C)Oc1ccc(C(=O)NCc2cccs2)cc1	34.9%
Cc1ccc(C(=O)NC(C)C23CC4CC(CC(C4)C2)C3)s1 (centres undefined)	93.3% (active)
O=C(c1cc(COc2cncc(Cl)c2)on1)N(CCO)Cc1cccs1	89.6% (active)
Cc1ccc(Cc2nnc(SCC(=O)Nc3ccc(OC(F)F)cc3)[nH]c2=O)cc1	44.2%
O=C(O)c1ccc(COc2cccc(Cl)c2)s1	81.8% (active)
O=C(Nc1ccc(-n2cccn2)nc1)C1CCCC(C(F)(F)F)C1 (centres undefined)	7.71%
COc1cccc(-c2cnnc(NCCc3ccccc3F)n2)c1	19.2%
O=C1C(=Cc2cccs2)CCCC1=Cc1cccs1	91.6% (active)
CC(C)Oc1ccc(CNC(=O)c2ccco2)cc1F	99.8% (active)
COc1ccc(OCC(=O)Nc2cc(C3CC3)nn2-c2nc(C)cc(=O)[nH]2)cc1	-5.9%
Clc1ccc(-c2cnnc(N3CCC(c4ccncc4)CC3)n2)cc1	21.9%
c1ccc(-c2cn3c(n2)CCc2ccc4cccnc4c2-3)cc1	16.6%
S=c1[nH]nc(-c2ccc(Br)cc2)o1	80.5% (active)
Clc1ccc(C2CCCN(Cc3nc(-c4ccccn4)no3)C2)cc1 (centres undefined)	73% (active)
O=[N+]([O-])c1ccc(N2CCCCC2)cc1	48.6%
Cc1nc(C)c(CN2CCC(C(=O)Nc3ccc(Oc4ccccc4F)cc3)CC2)nc1C	82.5% (active)
CCOc1ccc(-c2nnc(SCC#N)o2)cc1	-18%
O=S(=O)(Nc1cc(Cl)ccc1-n1cncn1)c1ccc(F)cc1	66% (active)
Cc1ccc(S(=O)(=O)NC(=O)c2cccc(F)c2)cc1C	79% (active)
O=c1[nH]n(-c2ccc([N+](=O)[O-])cc2)c(=O)c2ccccc12	90% (active)
Cc1noc(-c2cccs2)c1C(=O)NCCOc1ccccc1	-3.83%
CC(C)c1ccc2[nH]c3c(c2c1)CCC/C3=N\N=C/c1ccncc1	78.2% (active)

SMILES	inhibition
CCCNC(=O)CN1CCc2cc(Br)ccc21	74.1% (active)
CCCc1cc(=O)[nH]c(-n2nc(C)cc2NC(=O)C(CC)c2ccccc2)n1 (centres undefined)	102% (active)
COc1cc(OC)nc(Nc2nc(C(N)Cc3ccc(F)cc3)cs2)n1 (centres undefined)	71.1% (active)
O=C(Nc1ccc(Br)cc1)c1cc(Br)cc(Br)c1O	101% (active)
COc1ccc2c(Cl)c(C(=O)O)sc2c1Cl	19.7%
O=[N+]([O-])c1nn(-c2ccc3c(c2)OCCO3)n(O)c1=NC1CCCCCC1	62.8% (active)
Cc1cc(C)c(NC(=O)c2cc(C)nc3c2cnn3C(C)C)c(C)c1	59.8% (active)
CCCCCCCCc1nc(=S)[nH][nH]1	86.1% (active)
O=C(NNC(=O)C1C2C=CC(C2)C1C(=O)O)c1ccc(OC2CCCC2)cc1 (centres undefined)	97.7% (active)
C=C(C)CN(CC)c1nc(N)c(C#N)c(C(C#N)Cc2ccc(C)cc2)c1C#N (centres undefined)	21.1%
CN(C)C(=O)CSc1nnc(-c2ccc(Br)cc2)o1	78.2% (active)
CCOc1ccc2ccccc2c1C(=O)Nc1cc(C)nn1-c1nc(C)cc(=O)[nH]1	101% (active)
COc1ccc(-c2nc(CN3CCN(c4ccc(C)cc4C)CC3)c(C)o2)cc1	67.6% (active)
COc1ccccc1N1CCN(Cn2nc(C3COc4ccccc4O3)oc2=S)CC1 (centres undefined)	49.9%
CN=c1scc(-c2ccco2)n1N=Cc1sccc1C	42.1%
Cc1cc(NC(=O)CSc2nc3ccccc3c(=O)n2C2CCCC(C)C2C)on1 (centres undefined)	9.06%
c1ccc(-c2cnc(CN3CCSc4ccccc43)o2)cc1	26%
Cc1cc(NC(=O)C(C)(C)Oc2ccc(Cl)cc2)n(-c2nc(C)c(C)c(=O)[nH]2)n1	100% (active)
CN=c1scc(-c2ccc(F)cc2)n1N=C(C)c1ccncc1	18.1%
CC(C)Cc1nnc(C(C)Sc2nc3ncc(Cl)cc3[nH]2)o1 (centres undefined)	-8.41%
Cn1nnc2c(Nc3ccc(OC(F)F)cc3)ncnc21	72% (active)
Cc1[nH]n(-c2ccccc2)c(=O)c1N=Nc1c(C)n(C)n(-c2ccccc2)c1=O	94.3% (active)
Cc1ncsc1CCC(=O)N1CCC(C(=O)Nc2cccc(-c3ccco3)c2)CC1	86.6% (active)
